An excerpt weighted towards active compounds, which were near 9.9% of everything screened.
SW480 rerep – A quantitative high throughput screen for small molecules that induce DNA re-replication in SW480 colon adenocarcinoma cells | actives 1.8% (n = 340,000) | SW480 DNA re-replication, Hoechst DNA content imaging, 48 h | AID 624297, 2012 | Potency, µM (doses to about 46.1 µM), without a hit: at the top dose re-replication activation, usual class: activators; further: potency means the concentration at half of the fitted maximal effect; % of control where 0% means no effect; nearly all actives have a fitted effect of over 55% in size
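Hoechst fluorescence of nuclei (405 nm excitation, 500-530 nm emission) measured by plate-scanning imager after 48 hr compound exposure at 37 C; re-replication scored as increased number of nuclei with elevated intensity.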
KB-V1 cytotox – qHTS assay for MDR1-selective chemotherapeutics: Primary screen using the drug-selected MDR subline cells KB-V1. KB-V1 MDR cells viability, CellTiter-Glo, 72 h. Potency, µM (top dose mostly 46.1 µM), most hits filed as cytotoxic. actives 3.4% (n = 400,000). AID 1347076, 2019; further: potency means the concentration at half of the fitted maximal effect; on the % scale 0 is the no-effect control and ±100 the full control effect; nearly all actives have a fitted effect of over 60% in size
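Potencies derive from concentration-effect curves fitted to normalized luminescence (CellTiter-Glo) of KB-V1 cells treated for 72 h at 37 degrees C in phenol-red-free DMEM containing 10% FBS.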
KB-3-1 tox – qHTS assay for MDR1-selective chemotherapeutics: Primary screen using the parental adenocarcinoma cell KB-3-1; actives 1.4% (n = 400,000); KB-3-1 viability, CellTiter-Glo ATP luminescence, 72 h; Potency, µM (doses to about 46.1 µM), most hits filed as cytotoxic; AID 1347075, 2019; further: potency means the concentration at half of the fitted maximal effect; on the % scale 0 is the no-effect control and ±100 the full control effect; nearly all actives have a fitted effect of over 60% in size
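KB-3-1 cells, DMEM (no phenol red) + 10% FBS; compound by pin transfer, 72 h, 37 °C. Readout: CellTiter-Glo luminescence after 10 min. Data normalized, curve-fitted.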
MCF10A rereplic – A quantitative high throughput screen for small molecules that induce DNA re-replication in MCF 10a normal breast cells; AID 624296, 2012; actives 2.9% (n = 350,000); MCF 10A DNA re-replication, Hoechst nuclear intensity, 48 h; Potency, µM (series often up to 46.1 µM), for inactives: top-dose activity, positive = re-replication, most hits filed as activators; further: potency means the concentration at half of the fitted maximal effect; % of control where 0% means no effect; nearly all actives have a fitted effect of over 50% in size
IL-1B inflam inh – qHTS for Inhibitors of Inflammasome Signaling: IL-1-beta AlphaLISA Primary Screen. AID 743279, 2014. actives 4.7% (n = 360,000). THP-1 LPS/ATP IL-1B secretion, AlphaLISA, 16 h; hits give low values. activity change, % at 57.5 µM; in the data active means activity change below about -50%; inconclusive means mostly about -30% to -49%; further: on the % scale 0 is the no-effect control and ±100 the full control effect
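Secreted IL-1B measured by AlphaLISA bead assay after 16 h compound exposure of THP-1 cells; compounds (final up to 57.5 uM) added 1 h before LPS (250 ng/mL) and ATP (1.25 mM) stimulation; lower signal means less secretion.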
Starred values were filed as active, the others as inactive. Unless noted, the call rests on the fitted dose curve; in most records, active means well fitted curve in the direction sought with a large enough effect; inconclusive means small, poorly fitted or top-dose-only effect, or another doubt; inactive means no such curve, though single readings can be large; an effect the other way counts as inactive or inconclusive.

Results for Cc1cc(C)n(CC(O)COc2ccc3ccccc3c2)n1 (stereo not given) ?
SW480 rerep: -2%; KB-V1 cytotox: inconclusive; KB-3-1 tox: inactive; MCF10A rereplic: -6%; IL-1B inflam inh: -13

What do the screens show for `O=c1cc(-c2ccc(F)cc2)oc2ccccc12`?
SW480 rerep: -2%; KB-V1 cytotox: 13µM*; KB-3-1 tox: inconclusive; MCF10A rereplic: 11%; IL-1B inflam inh: 23

What do the screens show for `CN(C)CCCN(C(=O)CCc1ccccc1)c1nc2ccc(F)cc2s1`?
SW480 rerep: 4%; KB-V1 cytotox: inactive; KB-3-1 tox: inactive; MCF10A rereplic: 1%; IL-1B inflam inh: -18

What do the screens show for `COCCCn1c(=N)c(C(=O)NCC2CCCO2)cc2c(=O)n3ccccc3nc21` (stereo not given)?
SW480 rerep: 6.5µM*; KB-V1 cytotox: inactive; KB-3-1 tox: inactive; MCF10A rereplic: 12µM*; IL-1B inflam inh: -24

How did CC1C/C(=C/c2ccncc2)C(=O)/C(=C/c2ccncc2)C1 (stereo not given) do in these assays?
SW480 rerep: inconclusive; KB-V1 cytotox: inactive; KB-3-1 tox: inconclusive; MCF10A rereplic: 0.46µM*; IL-1B inflam inh: -84*

What do the screens show for `COc1ccc2ncnc(NCc3cccs3)c2c1-c1ccc2c(c1)OCO2`?
KB-V1 cytotox: inactive; KB-3-1 tox: inconclusive

Results for Cc1ccc(OCC(=O)Nc2ccc(S(=O)(=O)Nc3onc(C)c3C)cc2)cc1 ?
SW480 rerep: -2%; KB-V1 cytotox: inactive; KB-3-1 tox: inactive; MCF10A rereplic: 11%; IL-1B inflam inh: 0

How did COc1ccc(CCNC(=O)CCC(=O)n2ncc3ccc(Cl)cc32)cc1OC do in these assays?
SW480 rerep: -12%; KB-V1 cytotox: inactive; KB-3-1 tox: inactive; MCF10A rereplic: 1%; IL-1B inflam inh: 12

Results for Cc1ccoc1C(=O)NCCNc1ccc(Cl)cc1[N+](=O)[O-] ?
SW480 rerep: -6%; KB-V1 cytotox: inactive; KB-3-1 tox: inactive; MCF10A rereplic: 0%; IL-1B inflam inh: -59*

How did COc1c(Cl)cc(Cl)cc1/C=N/NC(=O)c1nnn(-c2nonc2N)c1CN1CCC(C)CC1 do in these assays?
SW480 rerep: inconclusive; KB-V1 cytotox: inconclusive; KB-3-1 tox: inactive; MCF10A rereplic: 5.8µM*; IL-1B inflam inh: -17

What do the screens show for `CCn1c(SCC(=O)c2c[nH]c3ccccc23)nnc1-c1cccs1`?
SW480 rerep: 15µM*; KB-V1 cytotox: inconclusive; KB-3-1 tox: 16µM*; MCF10A rereplic: inconclusive; IL-1B inflam inh: 35

How did O=S(=O)(c1ccc(N2CCOCC2)c(Cl)c1)N1CCOCC1 do in these assays?
SW480 rerep: 4%; KB-V1 cytotox: inactive; KB-3-1 tox: inactive; MCF10A rereplic: inconclusive; IL-1B inflam inh: 18

What do the screens show for `Cc1noc(NS(=O)(=O)c2ccc(NC(=O)CSc3nc4c(cc3C#N)CCCCC4)cc2)c1C`?
SW480 rerep: 18%; KB-V1 cytotox: inactive; KB-3-1 tox: inactive; MCF10A rereplic: 21µM*; IL-1B inflam inh: 1

How did CCCN(CCC)CC(O)Cn1cc(/C=C/C(=O)c2ccc(C)cc2)c2ccccc21 (stereo not given) do in these assays?
KB-V1 cytotox: inactive; KB-3-1 tox: inactive

What do the screens show for `CCc1nnc(NS(=O)(=O)c2ccc(N/C=C\C(=O)c3ccc4ccccc4c3)cc2)s1`?
SW480 rerep: 14%; KB-V1 cytotox: inactive; KB-3-1 tox: inactive; MCF10A rereplic: 23µM*; IL-1B inflam inh: 16

How did CCOC(=O)c1ccc([N+](=O)[O-])c(CS(=O)(=O)c2ccc(Cl)cc2)c1 do in these assays?
SW480 rerep: -1%; KB-V1 cytotox: inactive; KB-3-1 tox: inactive; MCF10A rereplic: 21µM*; IL-1B inflam inh: 22

How did c1cc2c(cc1C1=NNC(=NC3CC3)SC1)OCCO2 do in these assays?
SW480 rerep: 4.1µM*; KB-V1 cytotox: 8.2µM*; KB-3-1 tox: inconclusive; MCF10A rereplic: inconclusive; IL-1B inflam inh: -22

Results for CCc1nc(NCCCn2ccnc2)c2oc3ccccc3c2n1 ?
SW480 rerep: -3%; KB-V1 cytotox: inconclusive; KB-3-1 tox: inactive; MCF10A rereplic: 11%; IL-1B inflam inh: -18

How did Cc1cc(OCc2nc(N)nc(N)c2-c2ccc(Cl)c(Cl)c2)ccc1[N+](=O)[O-] do in these assays?
SW480 rerep: inconclusive; KB-V1 cytotox: 1µM*; KB-3-1 tox: 2.1µM*; MCF10A rereplic: inconclusive; IL-1B inflam inh: -53*

What do the screens show for `COc1cc(Nc2ncc3c(n2)CCN(Cc2cc(Br)cs2)C3)cc(OC)c1`?
KB-V1 cytotox: inactive; KB-3-1 tox: inactive

Results for Cc1ccc(CN2C(=O)NC(Cc3c[nH]c4ccccc34)C2=O)cc1 (stereo not given) ?
SW480 rerep: -6%; KB-V1 cytotox: inconclusive; KB-3-1 tox: inactive; MCF10A rereplic: -1%; IL-1B inflam inh: 9

What do the screens show for `CC(c1ccccc1)c1nnc(NC(=O)c2ccc3c(c2)OCO3)s1` (stereo not given)?
SW480 rerep: 15µM*; KB-V1 cytotox: 15µM*; KB-3-1 tox: inconclusive; MCF10A rereplic: inconclusive; IL-1B inflam inh: -10

How did Cc1cccc(CN2CCCC(C(=O)Nc3ccccc3Oc3cccnc3)C2)c1 (stereo not given) do in these assays?
SW480 rerep: 0%; KB-V1 cytotox: inactive; KB-3-1 tox: inactive; MCF10A rereplic: 6%; IL-1B inflam inh: -56*

Results for Cc1n[nH]c(C)c1S(=O)(=O)N1CCCC(C(=O)NCc2ccc(F)cc2)C1 (stereo not given) ?
SW480 rerep: -59%; KB-V1 cytotox: inactive; KB-3-1 tox: inactive; MCF10A rereplic: 0.73µM*; IL-1B inflam inh: 0

What do the screens show for `O=C(NCc1ccc2c(c1)OCO2)c1ccc(CSCc2ccc(Cl)cc2)o1`?
SW480 rerep: -5%; KB-V1 cytotox: 21µM*; KB-3-1 tox: inactive; MCF10A rereplic: inconclusive; IL-1B inflam inh: 3

What do the screens show for `O=C(Oc1c(Cl)cc(Cl)c2cccnc12)c1ccco1`?
SW480 rerep: inconclusive; KB-V1 cytotox: 2.1µM*; KB-3-1 tox: inconclusive; MCF10A rereplic: 21µM*; IL-1B inflam inh: inconclusive

How did Cc1nn(-c2ccccc2)c(N2CCCC2)c1/C=N/NC(=S)Nc1ccccc1F do in these assays?
KB-V1 cytotox: inactive; KB-3-1 tox: inactive; MCF10A rereplic: inconclusive; IL-1B inflam inh: 0

What do the screens show for `Cc1ccc(Sc2nc3ccc(C)cn3c(=O)c2/C=N/O)cc1`?
SW480 rerep: inconclusive; KB-V1 cytotox: inactive; KB-3-1 tox: inactive; MCF10A rereplic: 16µM*; IL-1B inflam inh: -6

What do the screens show for `C=CCSc1nc(N)c(C#N)c(-c2ccc(C)cc2)c1C#N`?
SW480 rerep: 1%; KB-V1 cytotox: inactive; KB-3-1 tox: inactive; MCF10A rereplic: 18%; IL-1B inflam inh: -15
